In the library only some 2.4% were active in any assay of this set; here they are far more common.
PTAP TSG101 blk = blocks PTAP/TSG101 interaction to inhibit HIV-1 budding. Q99816. 340,000 tested, under 10 active. Fluorescence polarization, FITC-PTAP peptide / Tsg101 binding. AID 493005. Potency, µM (series often up to 115 µM), for the others: at the highest dose activity change, negative = inhibition, usual class: inhibitors; active = well fitted inhibition curve with a large enough effect in the main read-out, with a control signal flat, not every such curve was filed as active; inconclusive = small, poorly fitted or top-dose-only effect, or effect the other way, or a change in a side signal; inactive = no such curve, though single readings can be large or run the other way; note: % of control where 0% means no effect
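Fluorescence polarization binding of Tsg101 binding domain (10 uM final) to FITC-labeled PTAP peptide (50 nM final) in HEPES pH 7.5 buffer with NaCl, Tween 20, EDTA, TCEP. Compounds added before peptide; binding 20 min at RT.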
TDP1 block = TDP1 (human) enzyme inhibition; Q9NUW8; recombinant TDP1, AlphaScreen DNA substrate cleavage; Potency, µM (top dose mostly 130 µM), for the others: at the top dose activity change, negative = inhibition, hits mostly inhibitors; hit rate 0.28% among 350,000; note: % is set by controls: 0 for no effect and ±100 for the full control effect; nearly all actives have a fitted effect of over 40% in size
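AlphaScreen read-out: signal falls as enzyme removes the 3' tyrosine-FITC from a 5'-biotinylated DNA oligo (15 nM, 5 min, RT). Enzyme was E. coli-made recombinant Tdp1 at 1 nM, exposed to compound for 15 min beforehand; beads 10 ug/ml, 10 min.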
12-LOX inh = inhibitors of human 12S-lipoxygenase ALOX12; hit rate 1.1% among 580,000; P18054; Potency, µM (titrated, usually from 108 µM), for the others: at the highest dose activity change, negative = inhibition, hits mostly inhibitors; purified 12hLO, xylenol orange hydroperoxide absorbance; note: % is set by controls: 0 for no effect and ±100 for the full control effect
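Hydroperoxide product was detected by ferrous iron/xylenol orange as the 573 to 405 nm absorbance ratio. Arachidonic acid at 40 uM (final) was turned over for 30 min at room temperature by 150 nM human 12hLO, pH 7.0 Hepes buffer, after 15 min compound preincubation.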
ClpP mod = qHTS Assay for Activators of ClpP. purified B. subtilis ClpP, FRET peptide cleavage, 20 min. Potency, µM (titrated, usually from 57.5 µM), inactives show at the top dose activity change, negative = active. hit rate 1.9% among 340,000; active = well fitted falling curve with a large enough effect; inconclusive = small, poorly fitted or top-dose-only effect; inactive = no such curve, though single readings can be large or run the other way; note: the source files actives as falling curves though it sought activators and does not explain the sign; nearly all actives have a fitted effect of over 65% in size
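Purified B. subtilis ClpP, 10 microg/mL final in Tris/HCl pH8 with KCl, BSA, glycerol and Tween-20, cleaved an Abz/nitrotyrosine-quenched decapeptide. Fluorescence (ex 320, em 430) was read at 0 and 20 min at room temperature. Delta was normalized to 5.8 microM ADEP and DMSO/no-enzyme controls.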
Rango release inh = inhibition of RanGTP-driven Rango-importin beta dissociation. O95149+P62826. Biochemical FRET Rango-importin beta, RanGTP-induced dissociation. Potency, µM (highest dose often 46.1 µM), inactives show at the highest dose activity change, negative = inhibition. hit rate 0.071% among 340,000. AID 540253; calls by dose curve; note: % of control where 0% means no effect; nearly all actives have a fitted effect of over 45% in size
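Rango (0.1 uM)–importin beta (0.25 uM) complex; RanGTP-RCC1 trigger; 45 min RT; CFP/YFP FRET read.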
Rango-impB inh = Rango-importin beta binding inhibition; Q14974; Rango CFP/YFP FRET sensor + importin beta, 45 min; Potency, µM (series often up to 92.2 µM), for the others: at the highest dose inhibition of complex formation; hit rate 0.031% among 340,000; AID 540263; calls by dose curve;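 note: 0% = DMSO wells and 100% = buffer wells lacking importin beta; nearly all actives have a fitted effect of over 15% in size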
Target sequence (Q14974 whole entry, looked up): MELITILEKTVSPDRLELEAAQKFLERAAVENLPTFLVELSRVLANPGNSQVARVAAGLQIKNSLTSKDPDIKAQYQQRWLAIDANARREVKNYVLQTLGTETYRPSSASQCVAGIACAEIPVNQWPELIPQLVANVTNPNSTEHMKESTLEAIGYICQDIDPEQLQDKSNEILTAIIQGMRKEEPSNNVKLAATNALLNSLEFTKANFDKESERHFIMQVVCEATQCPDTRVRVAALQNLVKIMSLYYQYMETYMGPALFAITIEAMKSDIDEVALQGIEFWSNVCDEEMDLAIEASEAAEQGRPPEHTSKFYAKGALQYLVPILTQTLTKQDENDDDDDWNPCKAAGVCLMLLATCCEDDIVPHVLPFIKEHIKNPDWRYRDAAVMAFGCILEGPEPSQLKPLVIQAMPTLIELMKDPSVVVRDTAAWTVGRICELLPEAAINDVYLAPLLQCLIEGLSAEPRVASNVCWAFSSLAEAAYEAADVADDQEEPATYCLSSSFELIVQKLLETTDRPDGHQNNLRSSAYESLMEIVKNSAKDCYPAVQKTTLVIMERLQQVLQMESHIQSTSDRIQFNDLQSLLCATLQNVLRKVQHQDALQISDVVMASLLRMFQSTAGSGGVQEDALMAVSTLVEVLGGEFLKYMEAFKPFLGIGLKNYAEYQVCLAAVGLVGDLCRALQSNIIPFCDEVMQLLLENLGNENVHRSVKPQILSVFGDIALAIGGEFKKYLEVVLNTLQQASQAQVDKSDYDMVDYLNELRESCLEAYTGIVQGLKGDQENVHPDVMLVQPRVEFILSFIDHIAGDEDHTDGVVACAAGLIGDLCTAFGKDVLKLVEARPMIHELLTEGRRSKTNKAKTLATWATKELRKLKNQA
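Inhibition scored from the CFP 486 nm/YFP 530 nm FRET ratio 45 min after adding 0.125 microM importin beta to 50 nM Rango biosensor preincubated 5 min with compound (room temperature, PBS with DTT, Tween-20, BSA). No-importin wells as positive control.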
Numbers without * were called inactive; ! = repeats disagree; [ ] = remark or other dose. Unless noted, calls come from the whole dose curve; as a rule, active = well fitted curve in the direction sought with a large enough effect; inconclusive = small, poorly fitted or top-dose-only effect, or another doubt; inactive = no such curve, though single readings can be large; an effect the other way counts as inactive or inconclusive. Potency is the fitted concentration of half-maximal effect.

Screening Cc1[nH]c2ccccc2c1C(=O)CN1C(=O)C(=O)N(CCC2=CCCCC2)C1=O returned PTAP TSG101 blk -4.6%, TDP1 block 0.8%, 12-LOX inh inconclusive, ClpP mod -0.3%, Rango release inh 11.5% and Rango-impB inh 2.2%.
`COc1ccc(C2CC(c3cccs3)=NN2C(=O)CSc2nc3ccccc3o2)cc1` (configuration not stated) gave PTAP TSG101 blk -3.2%, TDP1 block 0.0%, 12-LOX inh 1.7%, ClpP mod 31.6µM*, Rango release inh 8.4% and Rango-impB inh 1.1%.
Screening COc1ccccc1NC(=O)N1CC[C@H]2CC(=O)N([C@H](C(N)=O)C(C)C)CC[C@H]2C1 returned 12-LOX inh 44.4%[176 µM].
`COc1ccc(NC(=O)CN2C(=O)NC3(CCS(=O)(=O)CC3)C2=O)c(OC)c1` gave 12-LOX inh 43.6%.
For CCCCNC(=O)CN1CCN(c2ncc(NC(=O)c3ccc(Cl)cc3)cc2C(=O)O)CC1 the results were TDP1 block -11.3%, 12-LOX inh 35.5µM* and ClpP mod 1.3%.
O=C(c1cc(C2CC2)nc2onc(C3CCCNC3)c12)N1CCC(F)CC1 (configuration not stated) was read as 12-LOX inh 3.6%[6.33 µM].
c1cncc(-c2nccc(NCc3cccs3)n2)c1 was read as 12-LOX inh 20µM*.
COc1ccc(N=C2NC(=O)/C(=C\C=C\c3ccco3)S2)cc1 was read as PTAP TSG101 blk -1.8%, TDP1 block 2.7%, 12-LOX inh inconclusive, Rango release inh inconclusive and Rango-impB inh -3.2%.
CC(=O)Nc1cc2c(=O)n(Cc3ccccc3)c(C)nc2cc1N1CCOCC1 was read as PTAP TSG101 blk -2.4%, TDP1 block 1.0%, 12-LOX inh 14.1µM*, ClpP mod 2.0%, Rango release inh 8.7% and Rango-impB inh -0.1%.
For CCN(CC)c1cc2c(cc1F)c(=O)c(S(=O)(=O)c1ccc(C)cc1)cn2Cc1ccc(F)cc1 the results were TDP1 block 3.7%, 12-LOX inh -12.4% and ClpP mod 12.6µM*.
Screening COc1ccc2c(c1)C(n1c(C)ccc1C)C(=O)N2C (configuration not stated) returned 12-LOX inh 11.2µM*.
Cc1cc(O)c(-c2cc(O)c(C)cc2O)cc1O was read as PTAP TSG101 blk 1.4%, TDP1 block 7.6%, 12-LOX inh inconclusive, ClpP mod -11.6%, Rango release inh -0.4% and Rango-impB inh 3.6%.
N#Cc1ccc(Oc2ccc(-c3cnc4ccccc4n3)cc2)cc1C#N was read as PTAP TSG101 blk 1.0%, TDP1 block 0.0%, 12-LOX inh -2.1%, ClpP mod 20µM*, Rango release inh -1.5% and Rango-impB inh -2.4%.
Cc1noc([C@@H](C)NC(=O)Nc2ccc(Cl)cc2)c1C(=O)O was read as 12-LOX inh 20µM*.
For CCN(c1ccc(NC(=O)COC(=O)c2ccc3ccccc3n2)cc1)C(C)C the results were PTAP TSG101 blk -0.7%, TDP1 block 4.8%, 12-LOX inh 5.01µM*, ClpP mod 3.3%, Rango release inh 0.0% and Rango-impB inh 3.8%.
For COc1cccc(-c2ncc3ccccn23)c1 the results were PTAP TSG101 blk -2.1%, TDP1 block 6.7%, 12-LOX inh inconclusive, ClpP mod inconclusive, Rango release inh -0.6% and Rango-impB inh 1.9%.
Screening COc1ccccc1NS(=O)(=O)c1ccc2nc(CCl)[nH]c2c1 returned PTAP TSG101 blk -3.9%, TDP1 block 4.2%, 12-LOX inh -10.9%, Rango release inh 19.0% and Rango-impB inh -0.1%.
`Cc1ccccc1C(=O)N1CCC(C(=O)Nc2ccc(S(=O)(=O)N3CCCCC3)cc2)CC1` gave PTAP TSG101 blk -1.1%, TDP1 block 6.4%, 12-LOX inh 44.7µM*, ClpP mod -2.5%, Rango release inh 3.4% and Rango-impB inh 0.6%.
For Cc1ccc(C(=O)NC(=S)c2c(C)cc3ccccn23)cc1 the results were 12-LOX inh 7.94µM* and ClpP mod 10.5%.
`CS(=O)(=O)c1ccc(CN2C[C@@H]3OCC(=O)N(Cc4ccc(F)cc4)[C@@H]3C2)cc1` gave 12-LOX inh -3.5%[176 µM].
Screening CCN(C(=O)CSc1nnc(Nc2ccccc2C)s1)C1CCS(=O)(=O)C1 (configuration not stated) returned PTAP TSG101 blk -2.5%, TDP1 block 3.2%, 12-LOX inh -0.4%, ClpP mod 28.2µM*, Rango release inh 0.7% and Rango-impB inh -0.5%.
For Cc1nc(N2CCN(C(=O)c3cccc(Cl)c3)CC2)cc(C(F)(F)F)n1 the results were 12-LOX inh 5.1%.
Screening Cc1cc(=O)n2[nH]c(-c3ccc(F)cc3)cc2n1 returned PTAP TSG101 blk -2.5%, TDP1 block -2.0%, 12-LOX inh 0.0%, ClpP mod 15.8µM*, Rango release inh -5.3% and Rango-impB inh 1.4%.
COc1ccc(C(=O)Nc2ccc3c(c2)CN(Cc2cccc(OC)c2OC)C(=O)CO3)cc1OC was read as 12-LOX inh -2.7%.
`COc1ccc(CC(=O)N2CCN(C(=O)Cc3ccc(OC)cc3)CC2)cc1` gave PTAP TSG101 blk -9.1%, TDP1 block 0.0%, 12-LOX inh 0.0%, ClpP mod -5.3%, Rango release inh -0.1% and Rango-impB inh 4.4%.
For CCc1ccccc1N(C)S(=O)(=O)c1ccc2[nH]cc(C(=O)NCCOC)c(=O)c2c1 the results were TDP1 block -3.8%, 12-LOX inh -28.2% and ClpP mod 28.2µM*.
Screening Cc1cccc(C)c1Nc1c(-c2ccsc2)nc2ccccn12 returned TDP1 block 11.8%, 12-LOX inh inconclusive and ClpP mod 28.2µM*.
For CC1CN(c2cccc(Cl)c2)C(=O)CN1C(=O)c1ccc2n[nH]nc2c1 (configuration not stated) the results were 12-LOX inh 91.6%.
Screening Cc1cccc(C2C3=C(Nc4[nH]n(-c5ccccc5)c(=O)c42)c2ccccc2C3=O)c1 (configuration not stated) returned PTAP TSG101 blk -4.1%, TDP1 block 11.5%, 12-LOX inh 35.5µM*, ClpP mod 0.5%, Rango release inh -1.8% and Rango-impB inh 3.3%.
CC(=O)c1ccccc1OCCOCCOCCOc1ccccc1C(C)=O was read as PTAP TSG101 blk 0.6%, TDP1 block -13.9%, 12-LOX inh 4.6%, ClpP mod 0.891µM*, Rango release inh 10.2% and Rango-impB inh -0.1%.
For O=C(CN1CCCc2ccccc21)N/N=C/c1ccccc1O the results were PTAP TSG101 blk -0.1%, TDP1 block 1.1%, 12-LOX inh -6.7%, ClpP mod 28.2µM*, Rango release inh -22.7% and Rango-impB inh -3.7%.
CCc1ccccc1NC(=O)Cn1c(C)cc2nc3n(c(=O)c21)CCCC3 was read as 12-LOX inh 27.4%.
N#CCC(=O)N/N=C/c1coc2ccccc2c1=O was read as PTAP TSG101 blk -2.4%, 12-LOX inh 215.2%, ClpP mod -1.0%, Rango release inh -22.1% and Rango-impB inh -0.8%.
O=C(c1ccc(F)cc1)c1ccccc1C(=O)N1CCN(C(=O)CC2CCCC2)CC1 was read as 12-LOX inh 2.5%.

Bioassay records: PubChem, National Center for Advancing Translational Sciences (NCATS)
